Data published in publication PMC7862700, “An all-to-all approach to the identification of sequence-specific readers for epigenetic DNA modifications on cytosine”.

Legend:
Assay in all cases: DAPPL (digital affinity profiling via proximity ligation, sequencing); 10 mM Tris-HCl pH 7.5, 50 mM NaCl, 1 mM DTT, 4% glycerol, room temperature, 30 min; GST-TFs on glutathione beads, 16-mer random dsDNA library, 0.1% formaldehyde crosslink after washing; high values mean tight binding
Details in all cases: protein: recombinant; tags: N-terminal GST; dsDNA, one strand shown
FLI1 = target: T1, FLI1 (Homo sapiens, UniProt Q01543 1-452)
T1 sequence: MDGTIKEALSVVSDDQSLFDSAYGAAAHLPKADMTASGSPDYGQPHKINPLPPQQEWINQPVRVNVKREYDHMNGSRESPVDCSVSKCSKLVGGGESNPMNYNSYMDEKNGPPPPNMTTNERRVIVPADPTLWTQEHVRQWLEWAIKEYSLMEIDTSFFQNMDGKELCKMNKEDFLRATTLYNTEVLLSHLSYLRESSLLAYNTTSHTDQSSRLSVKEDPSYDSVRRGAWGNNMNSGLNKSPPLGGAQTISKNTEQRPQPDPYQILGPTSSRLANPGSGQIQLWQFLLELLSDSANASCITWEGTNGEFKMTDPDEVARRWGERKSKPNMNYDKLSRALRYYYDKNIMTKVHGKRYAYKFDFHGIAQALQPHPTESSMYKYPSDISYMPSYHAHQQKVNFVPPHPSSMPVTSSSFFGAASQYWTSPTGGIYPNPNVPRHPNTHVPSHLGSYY
How it was run: (§1)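 Human transcription factors carrying a GST fusion were produced in yeast, bound to glutathione beads, tagged with DNA barcodes and pooled together with a tag-only sample. Each pool was held with 200 nmole of a random double-stranded 16-mer DNA library in Tris/NaCl/DTT/glycerol buffer for 30 min at room temperature, then washed, crosslinked in 0.1% formaldehyde, proximity-ligated with BsaI/T4 ligase (1 h, 37 °C), PCR-amplified and sequenced on an Illumina NextSeq500. Binding signal is the read frequency of each hexamer for a given factor divided by its frequency in the tag-only sample.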

ELK1 = target: T2, ELK1 (Homo sapiens, UniProt P19419 1-428)
T2 sequence: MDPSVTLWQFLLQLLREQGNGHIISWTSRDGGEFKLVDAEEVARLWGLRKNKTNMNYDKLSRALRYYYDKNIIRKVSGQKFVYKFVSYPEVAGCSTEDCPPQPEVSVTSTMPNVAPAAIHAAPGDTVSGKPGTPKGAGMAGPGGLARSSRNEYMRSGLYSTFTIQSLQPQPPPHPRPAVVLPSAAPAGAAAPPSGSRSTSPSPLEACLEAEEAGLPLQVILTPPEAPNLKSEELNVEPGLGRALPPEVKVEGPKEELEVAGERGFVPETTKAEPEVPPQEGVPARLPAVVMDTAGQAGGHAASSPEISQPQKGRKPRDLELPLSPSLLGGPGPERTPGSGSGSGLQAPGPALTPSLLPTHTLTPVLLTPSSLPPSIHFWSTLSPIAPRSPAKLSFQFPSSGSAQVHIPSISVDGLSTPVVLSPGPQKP
How it was run: as §1

GABPA = target: T3, GABPA (Homo sapiens, UniProt Q06546 1-454)
T3 sequence: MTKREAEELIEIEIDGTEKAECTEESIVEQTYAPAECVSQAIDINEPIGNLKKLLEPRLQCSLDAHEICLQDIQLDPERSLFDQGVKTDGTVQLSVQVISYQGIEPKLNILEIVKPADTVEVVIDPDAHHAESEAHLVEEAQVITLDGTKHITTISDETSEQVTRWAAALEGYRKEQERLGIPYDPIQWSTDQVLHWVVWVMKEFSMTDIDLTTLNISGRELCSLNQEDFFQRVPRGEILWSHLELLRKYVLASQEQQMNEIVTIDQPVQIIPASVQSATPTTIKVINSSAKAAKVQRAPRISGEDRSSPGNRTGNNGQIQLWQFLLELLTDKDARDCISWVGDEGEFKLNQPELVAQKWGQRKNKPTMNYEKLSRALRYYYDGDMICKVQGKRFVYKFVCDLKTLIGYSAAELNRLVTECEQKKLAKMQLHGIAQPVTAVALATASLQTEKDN
How it was run: as §1

ERG = target: T4, ERG (Homo sapiens, UniProt P11308 1-479)
T4 sequence: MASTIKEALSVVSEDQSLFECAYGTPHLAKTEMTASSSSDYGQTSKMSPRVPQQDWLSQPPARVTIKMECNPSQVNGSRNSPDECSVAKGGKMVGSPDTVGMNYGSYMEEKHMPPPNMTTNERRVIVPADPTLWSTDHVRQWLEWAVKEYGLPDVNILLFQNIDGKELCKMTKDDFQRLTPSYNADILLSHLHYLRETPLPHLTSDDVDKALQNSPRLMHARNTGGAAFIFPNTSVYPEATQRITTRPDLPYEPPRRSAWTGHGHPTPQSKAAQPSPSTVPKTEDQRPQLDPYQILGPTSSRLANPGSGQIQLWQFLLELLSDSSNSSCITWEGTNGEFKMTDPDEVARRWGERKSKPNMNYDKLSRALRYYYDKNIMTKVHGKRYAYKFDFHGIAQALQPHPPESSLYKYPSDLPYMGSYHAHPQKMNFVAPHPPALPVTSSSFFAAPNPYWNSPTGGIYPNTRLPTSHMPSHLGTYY
How it was run: as §1

ELF1 = ELF1 (Homo sapiens, UniProt P32519 1-619)
How it was run: as §1

EHF = target: T5, EHF (Homo sapiens, UniProt Q9NZC4 1-300)
T5 sequence: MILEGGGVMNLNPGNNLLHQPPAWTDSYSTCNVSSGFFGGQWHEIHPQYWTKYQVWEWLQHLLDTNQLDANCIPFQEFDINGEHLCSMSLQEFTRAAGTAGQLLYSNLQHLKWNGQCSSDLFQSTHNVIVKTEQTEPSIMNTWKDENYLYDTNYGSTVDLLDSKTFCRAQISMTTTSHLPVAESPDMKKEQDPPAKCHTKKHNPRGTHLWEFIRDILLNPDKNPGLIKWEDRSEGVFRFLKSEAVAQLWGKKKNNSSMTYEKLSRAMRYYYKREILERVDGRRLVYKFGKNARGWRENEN
How it was run: as §1

SPI1 = SPI1 (Homo sapiens, UniProt P17947 1-270)
How it was run: as §1

SPIB = SPIB (Homo sapiens, UniProt Q01892 1-262)
How it was run: as §1

ELK3 = target: T6, ELK3 (Homo sapiens, UniProt P41970 1-407)
T6 sequence: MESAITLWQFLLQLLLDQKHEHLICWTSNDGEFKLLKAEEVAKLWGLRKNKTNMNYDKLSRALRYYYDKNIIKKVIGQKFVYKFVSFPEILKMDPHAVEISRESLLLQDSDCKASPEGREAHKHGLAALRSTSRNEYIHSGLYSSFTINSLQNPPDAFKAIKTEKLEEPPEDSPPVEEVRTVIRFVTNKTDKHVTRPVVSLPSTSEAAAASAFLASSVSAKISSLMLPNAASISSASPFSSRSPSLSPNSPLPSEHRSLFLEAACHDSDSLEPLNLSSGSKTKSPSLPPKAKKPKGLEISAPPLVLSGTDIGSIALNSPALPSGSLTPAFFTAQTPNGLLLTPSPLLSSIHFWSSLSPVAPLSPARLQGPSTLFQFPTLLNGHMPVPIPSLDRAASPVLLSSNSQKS
How it was run: as §1

FEV = target: T7, FEV (Homo sapiens, UniProt Q99581 1-238)
T7 sequence: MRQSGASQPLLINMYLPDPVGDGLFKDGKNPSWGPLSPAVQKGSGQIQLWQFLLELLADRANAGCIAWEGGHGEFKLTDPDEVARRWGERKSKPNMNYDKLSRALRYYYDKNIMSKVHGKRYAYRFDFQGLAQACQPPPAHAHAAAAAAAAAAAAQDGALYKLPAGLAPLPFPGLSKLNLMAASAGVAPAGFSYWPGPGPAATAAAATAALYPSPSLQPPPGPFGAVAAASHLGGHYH
How it was run: as §1

ETV5 = ETV5 (Homo sapiens, UniProt P41161 1-510)
How it was run: as §1

SPIC = target: T8, SPIC (Homo sapiens, UniProt Q8N5J4 1-248)
T8 sequence: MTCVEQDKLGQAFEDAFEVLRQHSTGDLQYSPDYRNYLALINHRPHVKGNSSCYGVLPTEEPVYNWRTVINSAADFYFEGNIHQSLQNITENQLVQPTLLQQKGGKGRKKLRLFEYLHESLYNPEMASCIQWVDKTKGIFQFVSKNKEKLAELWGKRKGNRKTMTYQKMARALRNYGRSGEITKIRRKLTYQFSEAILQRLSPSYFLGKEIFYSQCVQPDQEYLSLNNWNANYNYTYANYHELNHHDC
How it was run: as §1

ELF4 = ELF4 (Homo sapiens, UniProt Q99607 1-663)
How it was run: as §1

ETV1 = ETV1 (Homo sapiens, UniProt P50549 1-477)
How it was run: as §1

ETV3L = target: T9, ETV3L (Homo sapiens, UniProt Q6ZN32 1-361)
T9 sequence: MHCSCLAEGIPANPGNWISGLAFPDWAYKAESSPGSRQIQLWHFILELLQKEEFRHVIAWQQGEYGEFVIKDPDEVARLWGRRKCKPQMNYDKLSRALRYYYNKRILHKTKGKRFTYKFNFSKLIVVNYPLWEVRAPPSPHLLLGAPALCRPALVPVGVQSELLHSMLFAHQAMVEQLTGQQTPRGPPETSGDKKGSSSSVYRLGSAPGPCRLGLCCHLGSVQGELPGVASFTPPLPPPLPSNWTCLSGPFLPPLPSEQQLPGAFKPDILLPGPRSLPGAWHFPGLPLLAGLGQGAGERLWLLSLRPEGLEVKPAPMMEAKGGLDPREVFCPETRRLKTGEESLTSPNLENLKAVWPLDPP
How it was run: as §1

ETS2 = target: T10, ETS2 (Homo sapiens, UniProt P15036 1-469)
T10 sequence: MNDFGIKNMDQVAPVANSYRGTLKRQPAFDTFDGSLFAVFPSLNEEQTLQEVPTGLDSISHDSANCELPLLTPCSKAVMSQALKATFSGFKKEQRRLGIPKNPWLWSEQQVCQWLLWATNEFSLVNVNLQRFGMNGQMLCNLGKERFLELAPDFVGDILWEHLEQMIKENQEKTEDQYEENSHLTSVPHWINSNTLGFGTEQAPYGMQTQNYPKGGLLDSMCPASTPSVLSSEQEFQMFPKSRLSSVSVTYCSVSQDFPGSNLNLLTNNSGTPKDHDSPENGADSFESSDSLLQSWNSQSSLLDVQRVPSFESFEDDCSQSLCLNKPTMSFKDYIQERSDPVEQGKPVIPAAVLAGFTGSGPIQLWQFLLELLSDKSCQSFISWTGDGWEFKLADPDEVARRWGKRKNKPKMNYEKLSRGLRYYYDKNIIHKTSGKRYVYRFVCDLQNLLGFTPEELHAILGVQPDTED
How it was run: as §1

SPDEF = target: T11, SPDEF (Homo sapiens, UniProt O95238 1-335)
T11 sequence: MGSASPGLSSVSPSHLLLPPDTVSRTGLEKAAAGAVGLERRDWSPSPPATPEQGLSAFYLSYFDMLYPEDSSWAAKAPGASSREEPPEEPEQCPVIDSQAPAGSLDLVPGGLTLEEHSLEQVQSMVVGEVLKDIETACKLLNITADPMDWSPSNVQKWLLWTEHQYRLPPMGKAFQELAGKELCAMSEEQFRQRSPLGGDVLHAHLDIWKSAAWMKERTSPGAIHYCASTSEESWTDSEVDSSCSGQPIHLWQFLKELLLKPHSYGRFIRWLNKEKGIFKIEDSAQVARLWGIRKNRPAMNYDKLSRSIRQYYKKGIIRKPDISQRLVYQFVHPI
How it was run: as §1

ETV3 = target: T12, ETV3 (Homo sapiens, UniProt P41162-2 1-143)
T12 sequence: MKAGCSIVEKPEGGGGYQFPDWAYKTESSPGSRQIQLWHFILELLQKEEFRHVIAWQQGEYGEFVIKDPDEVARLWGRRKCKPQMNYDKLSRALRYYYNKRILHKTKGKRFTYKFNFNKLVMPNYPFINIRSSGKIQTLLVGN
How it was run: as §1

ETV6 = ETV6 (Homo sapiens, UniProt P41212 1-452)
How it was run: as §1

Sequence of ETV5 (P41161 whole entry): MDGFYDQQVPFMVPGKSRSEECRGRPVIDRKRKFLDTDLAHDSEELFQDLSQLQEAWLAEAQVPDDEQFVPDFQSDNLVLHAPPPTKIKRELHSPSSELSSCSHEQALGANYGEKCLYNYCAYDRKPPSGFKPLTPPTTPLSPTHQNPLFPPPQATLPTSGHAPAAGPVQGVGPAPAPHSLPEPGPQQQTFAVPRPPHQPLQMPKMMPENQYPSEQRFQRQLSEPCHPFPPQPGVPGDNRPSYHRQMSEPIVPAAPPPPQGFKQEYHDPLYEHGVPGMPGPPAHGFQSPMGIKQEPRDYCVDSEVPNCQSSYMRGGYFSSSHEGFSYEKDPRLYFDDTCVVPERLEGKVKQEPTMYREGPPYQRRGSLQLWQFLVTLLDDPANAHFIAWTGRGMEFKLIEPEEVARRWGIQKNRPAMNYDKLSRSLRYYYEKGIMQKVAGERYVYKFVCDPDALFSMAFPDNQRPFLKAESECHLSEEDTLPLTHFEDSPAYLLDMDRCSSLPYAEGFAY
Sequence of SPIB (Q01892 whole entry): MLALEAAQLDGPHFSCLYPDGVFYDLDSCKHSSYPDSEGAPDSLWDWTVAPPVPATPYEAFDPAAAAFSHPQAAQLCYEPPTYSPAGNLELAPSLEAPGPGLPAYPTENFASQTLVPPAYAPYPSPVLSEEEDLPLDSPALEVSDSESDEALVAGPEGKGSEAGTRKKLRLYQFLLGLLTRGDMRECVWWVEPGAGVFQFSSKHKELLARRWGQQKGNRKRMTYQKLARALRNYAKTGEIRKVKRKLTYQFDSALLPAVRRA
Sequence of ETV6 (P41212 whole entry): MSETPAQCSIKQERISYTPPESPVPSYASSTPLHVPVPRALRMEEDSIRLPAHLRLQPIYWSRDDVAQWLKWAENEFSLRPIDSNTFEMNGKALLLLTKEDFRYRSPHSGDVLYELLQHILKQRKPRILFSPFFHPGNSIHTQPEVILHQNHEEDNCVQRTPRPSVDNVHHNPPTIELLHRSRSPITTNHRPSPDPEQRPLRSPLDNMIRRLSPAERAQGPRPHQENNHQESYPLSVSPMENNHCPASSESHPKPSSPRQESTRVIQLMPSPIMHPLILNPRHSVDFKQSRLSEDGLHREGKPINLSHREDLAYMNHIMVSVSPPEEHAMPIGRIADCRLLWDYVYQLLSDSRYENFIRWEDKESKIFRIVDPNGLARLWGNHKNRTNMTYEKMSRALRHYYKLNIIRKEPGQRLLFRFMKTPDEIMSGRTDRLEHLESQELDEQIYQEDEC
Sequence of ETV1 (P50549 whole entry): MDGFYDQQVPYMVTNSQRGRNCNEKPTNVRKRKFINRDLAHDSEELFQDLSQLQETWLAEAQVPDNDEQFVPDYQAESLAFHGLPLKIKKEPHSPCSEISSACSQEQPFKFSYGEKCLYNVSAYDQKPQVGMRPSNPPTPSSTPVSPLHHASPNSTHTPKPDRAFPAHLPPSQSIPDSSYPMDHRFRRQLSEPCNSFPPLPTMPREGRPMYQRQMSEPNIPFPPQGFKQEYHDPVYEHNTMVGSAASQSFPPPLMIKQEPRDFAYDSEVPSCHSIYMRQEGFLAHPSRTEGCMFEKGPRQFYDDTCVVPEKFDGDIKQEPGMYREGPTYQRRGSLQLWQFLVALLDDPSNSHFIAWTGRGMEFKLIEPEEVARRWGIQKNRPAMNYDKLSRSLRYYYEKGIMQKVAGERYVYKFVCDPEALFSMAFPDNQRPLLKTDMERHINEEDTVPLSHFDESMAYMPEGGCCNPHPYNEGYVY
Sequence of ELF4 (Q99607 whole entry): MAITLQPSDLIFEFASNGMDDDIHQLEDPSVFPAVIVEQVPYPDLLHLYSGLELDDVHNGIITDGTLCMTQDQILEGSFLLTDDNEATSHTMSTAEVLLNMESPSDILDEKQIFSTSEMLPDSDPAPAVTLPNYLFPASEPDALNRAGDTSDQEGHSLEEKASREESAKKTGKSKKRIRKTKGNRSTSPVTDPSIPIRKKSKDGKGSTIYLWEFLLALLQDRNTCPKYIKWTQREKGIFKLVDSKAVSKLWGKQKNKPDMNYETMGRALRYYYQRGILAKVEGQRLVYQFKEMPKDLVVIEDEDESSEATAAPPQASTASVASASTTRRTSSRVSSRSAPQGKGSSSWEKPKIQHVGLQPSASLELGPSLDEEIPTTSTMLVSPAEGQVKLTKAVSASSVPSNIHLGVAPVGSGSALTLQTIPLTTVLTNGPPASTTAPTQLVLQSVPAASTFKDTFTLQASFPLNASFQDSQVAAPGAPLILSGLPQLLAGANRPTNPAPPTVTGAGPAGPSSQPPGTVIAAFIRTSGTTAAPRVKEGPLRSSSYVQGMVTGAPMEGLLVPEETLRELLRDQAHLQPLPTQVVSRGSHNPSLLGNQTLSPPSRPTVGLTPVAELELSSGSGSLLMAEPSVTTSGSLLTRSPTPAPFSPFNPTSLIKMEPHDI
Sequence of ELF1 (P32519 whole entry): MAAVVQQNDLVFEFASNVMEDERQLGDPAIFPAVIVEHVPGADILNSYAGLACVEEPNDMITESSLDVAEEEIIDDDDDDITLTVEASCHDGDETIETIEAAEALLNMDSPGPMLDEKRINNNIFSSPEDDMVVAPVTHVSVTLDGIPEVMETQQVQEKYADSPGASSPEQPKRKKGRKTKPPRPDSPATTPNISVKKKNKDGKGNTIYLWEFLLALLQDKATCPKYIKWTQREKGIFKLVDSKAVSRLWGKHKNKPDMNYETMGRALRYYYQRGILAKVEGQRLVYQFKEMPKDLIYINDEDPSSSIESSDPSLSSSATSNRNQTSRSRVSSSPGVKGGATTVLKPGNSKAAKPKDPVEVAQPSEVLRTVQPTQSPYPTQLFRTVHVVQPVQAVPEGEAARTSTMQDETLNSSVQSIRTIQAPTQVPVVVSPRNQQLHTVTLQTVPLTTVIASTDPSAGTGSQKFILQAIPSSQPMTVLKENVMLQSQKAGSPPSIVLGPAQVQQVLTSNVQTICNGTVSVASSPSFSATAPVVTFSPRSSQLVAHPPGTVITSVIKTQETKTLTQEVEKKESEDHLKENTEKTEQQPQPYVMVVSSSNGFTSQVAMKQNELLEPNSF

Sequence: TTGCCG
- binding signal (FLI1): 1.2 fold enrichment (6-mer frequency, TF over GST control)
- binding signal (ELK1): 1.14 fold enrichment (6-mer frequency, TF over GST control)
- binding signal (GABPA): 1.16 fold enrichment (6-mer frequency, TF over GST control)
- binding signal (ERG): 1.04 fold enrichment (6-mer frequency, TF over GST control)
- binding signal (ELF1): 1.03 fold enrichment (6-mer frequency, TF over GST control)
- binding signal (EHF): 1.19 fold enrichment (6-mer frequency, TF over GST control)
- binding signal (SPI1): 1.12 fold enrichment (6-mer frequency, TF over GST control)
- binding signal (SPIB): 1.12 fold enrichment (6-mer frequency, TF over GST control)
- binding signal (ELK3): 1.07 fold enrichment (6-mer frequency, TF over GST control)
- binding signal (FEV): 1.12 fold enrichment (6-mer frequency, TF over GST control)
- binding signal (ETV5): 1.12 fold enrichment (6-mer frequency, TF over GST control)
- binding signal (SPIC): 1.08 fold enrichment (6-mer frequency, TF over GST control)
- binding signal (ELF4): 1.12 fold enrichment (6-mer frequency, TF over GST control)
- binding signal (ETV1): 1.09 fold enrichment (6-mer frequency, TF over GST control)
- binding signal (ETV3L): 1.11 fold enrichment (6-mer frequency, TF over GST control)
- binding signal (ETS2): 1.12 fold enrichment (6-mer frequency, TF over GST control)
- binding signal (SPDEF): 1.13 fold enrichment (6-mer frequency, TF over GST control)
- binding signal (ETV3): 1.1 fold enrichment (6-mer frequency, TF over GST control)
- binding signal (ETV6): 1.08 fold enrichment (6-mer frequency, TF over GST control)
